Source: PubChem BioAssay AID504834 (National Center for Advancing Translational Sciences (NCATS), 2011)
In all, about 320,000 compounds went through this assay and about 22,000 (6.9%) were called active. Inconclusive results (about 27%) are left out. The sample holds actives, similar compounds and a random draw of the others, so the mix is not that of the screen. The call rests on the fitted dose curve; in most records, active means well fitted inhibition curve with a large enough effect; inconclusive means small, poorly fitted or top-dose-only effect, or another doubt; inactive means no such curve, though single readings can be large or run the other way.

Experiment: Primary qHTS for delayed death inhibitors of the malarial parasite plastid, 96 hour incubation
Conditions: P. falciparum luciferase reporter growth; series mostly up to 28.7 µM; activity change, negative = inhibition: at the top concentration
Description: The goal of this screen is to discover new antimalarial compounds that act by inhibiting the development of the apicoplast in the malarial parasite Plasmodium falciparum. The biochemical processes that make this organelle essential for erythrocytic stage parasites are not well understood. However, antibiotics such as azithromycin and tetracycline, which target the apicoplast translational machinery, have a potent antimalarial effect.
We have developed a cell-based assay that measures parasite growth based on the expression of an integrated copy of a firefly luciferase reporter. To detect small molecules that cause this "delayed death" phenotype, erythrocytes infected with the luciferase-expressing parasites were incubated with compounds for either one or two generations, corresponding to 48 and 96 hours, respectively. Compounds that inhibit parasite growth in the second generation, but not the first, should be enriched in antimalarials that target the apicoplast. Growth inhibition is detected by a decrease in luciferase activity.
Assay Provider: David Fidock and Eric Ekland, Columbia University
Keywords: NIH Roadmap, MLPCN, MLI, MLSMR, qHTS, NCGC, qHTS, malaria, luciferase, viability
Four microliters of infected erythrocytes (2% hematocrit, 0.05% parasitemia final concentration) in culture medium were dispensed and the plates incubated for 96 hours at 37 C in 5% CO2. Two microliters of luciferase detection reagent was added and luminescence was detected by a ViewLux (PerkinElmer) reader.
On the % scale 0 is the no-effect control and ±100 the full control effect; potency means the concentration at half of the fitted maximal effect.

Compound | activity change, negative = inhibition | Potency
COc1ccc(C2C(C(C)=O)=C(O)C(=O)N2Cc2cccnc2)cc1 (stereo unspecified) | 243% (inactive) | –
O=C(Cn1nc(Cc2cccnc2)c2ccccc2c1=O)NCC1CCCO1 (stereo unspecified) | – | 9.28 µM (active)
O=C(/C=C/c1ccco1)NC(=S)N1CCCCC1 | 16% (inactive) | –
CC(=O)NS(=O)(=O)c1ccc(N/C(N)=N/c2nc(C)cc(C)n2)cc1 | -8.97% (inactive) | –
COc1ccc(C(CNC(=O)c2ccc(S(=O)(=O)Nc3ccccc3F)cc2)N(C)C)cc1 (stereo unspecified) | -20% (inactive) | –
COc1ccc([N+](=O)[O-])cc1NCC(=O)c1ccc(C)cc1 | -5.19% (inactive) | –
COc1cc(N2C(=O)CC3(CCCC3)CC2=O)cc(OC)c1OC | 11.1% (inactive) | –
CCOC(=O)N1CCN(c2c(NCCN3CCN(c4ccccc4F)CC3)c(=O)c2=O)CC1 | -26% (inactive) | –
COc1ccc(NC(=S)Nc2ccccc2Cl)cn1 | 30.6% (inactive) | –
Cn1ccc(=Nc2ccc(NC(=O)c3ccc(N=c4ccn(C)c5ccc([N+](=O)[O-])cc45)cc3)cc2)cc1 | – | 0.165 µM (active)
Cc1cc(=O)oc2cc(OC(C)C(=O)Nc3ccc(N4CCOCC4)cc3)ccc12 (stereo unspecified) | 2.35% (inactive) | –
C[C@H](NC(=O)C1CC(=O)N(c2ccc3c(c2)OCO3)C1)C(=O)NCc1ccco1 (stereo partly specified) | 0.347% (inactive) | –
CC(NC(=O)C1CCC(CNc2c(N3CCOCC3)c(=O)c2=O)CC1)c1ccccc1 (stereo unspecified) | – | 13.1 µM (active)
Cc1ccc(C)c(S(=O)(=O)N2CCN(CC(=O)Nc3ccc([N+](=O)[O-])cc3)CC2)c1 | – | 10.4 µM (active)
COCC1CCCN(C(=O)c2ccc3oc(C(C)C)nc3c2)C1 (stereo unspecified) | -11.9% (inactive) | –
Nc1nnnn1/N=C/c1cccs1 | – | 1.85 µM (active)
O=C(Oc1ccc(F)cc1)N1CCOCC1 | 56.1% (inactive) | –
Cc1ccccc1N1CCN(C2CCCN(C(=O)c3cn4c(C)cccc4n3)C2)CC1 (stereo unspecified) | 20.5% (inactive) | –
COc1ccc(S(=O)(=O)NC(C)C(=O)N2CCCCCC2)cc1 (stereo unspecified) | -3.52% (inactive) | –
O=C(NCc1ccccc1)C(c1ccccc1)N(C(=O)c1csnn1)c1ccc(F)cc1 (stereo unspecified) | 7.01% (inactive) | –
COc1ccc(CCNC(=O)COc2ccc3c(c2)OCO3)cc1 | -6.72% (inactive) | –
N#Cc1ccc(/C=C2\CCn3c2nc2cc(C(=O)O)ccc2c3=O)cc1 | -12.8% (inactive) | –
CCOC(=O)N1CCC(N2Cc3cccc(C(=O)Nc4c(C)cccc4CC)c3C2=O)CC1 | 2.75% (inactive) | –
Cc1nonc1C1CCCN1C(=O)c1cc(COc2cccc(C(F)(F)F)c2)on1 (stereo unspecified) | 14.5% (inactive) | –
O=S(=O)(c1ccc(Br)cc1)n1ccc2ccccc21 | – | 2.62 µM (active)
Cc1ccccc1NC(=O)C(C)OC(=O)CCC(=O)N(CC(C)C)c1c(N)n(CC(C)C)c(=O)[nH]c1=O (stereo unspecified) | 4.86% (inactive) | –

Compound | activity change, negative = inhibition | Potency
Cc1cccc(C(=O)NCC(=O)OCC(=O)N(C)CC(=O)Nc2ccccc2Cl)c1 | -24.1% (inactive) | –
O=C(Nc1n[nH]c(C(F)(F)F)n1)c1cccs1 | 41.7% (inactive) | –
CN(C)C(CNC(=O)c1cccc(S(=O)(=O)Nc2ccc(Br)cc2)c1)c1ccco1 (stereo unspecified) | 2.97% (inactive) | –
COc1ccc(C2=NN(C(=O)c3ccccc3C(=O)O)C(c3ccccc3O)C2)cc1 (stereo unspecified) | 64.5% (inactive) | –
O=C(O)C1=NN(c2c(F)c(F)cc(F)c2F)C(=O)CC1 | 20.6% (inactive) | –
COc1ccccc1N1CCN(CC(=O)Nc2ccnn2C2CCCC2)CC1 | -16.9% (inactive) | –
O=C(COC(=O)/C=C/c1cn(-c2ccccc2)nc1-c1cccnc1)Nc1ccc(Cl)cc1Cl | -12.5% (inactive) | –
CCN(CC)S(=O)(=O)c1ccc(N2CC(C(=O)NCc3cccnc3)CC2=O)cc1 (stereo unspecified) | -27.6% (inactive) | –
CC(CC(=O)Nc1ccc(F)cc1F)S(=O)(=O)c1ccc2c(c1)NC(=O)CO2 (stereo unspecified) | – | 6.57 µM (active)
O=C(O)C1CCCN1S(=O)(=O)c1ccc(Br)cc1 (stereo unspecified) | 14% (inactive) | –
COc1ccccc1CN1CC(C(=O)NCCc2cn[nH]c2)CCC1=O (stereo unspecified) | 13.9% (inactive) | –
O=C(c1c(F)cccc1F)N1CCN(S(=O)(=O)c2ccc3c(c2)OCCO3)CC1 | -5.48% (inactive) | –
COc1ccc(NC(=O)CN(C)C(=O)CC2CCCCC2)cc1 | 2.68% (inactive) | –
O=C(CCCN1C(=O)/C(=C\c2ccccc2)SC1=S)Nc1ccccc1O | -24.2% (inactive) | –
O=C(Nc1cccc([N+](=O)[O-])c1)Nn1cnnc1 | -1.29% (inactive) | –
COc1ccc(Cn2c(-c3ccc(Cl)cc3)c[n+]3ccccc23)cc1 | – | 0.117 µM (active)
O=C1c2cccc3cccc(c23)C(=O)N1c1cccc(O)c1 | 8.72% (inactive) | –
COc1ccc(C2C(C(=O)N3CCN(c4ccc(OC)cc4)CC3)c3ccccc3C(=O)N2C)cc1 (stereo unspecified) | 3.2% (inactive) | –
Cn1c(SCC(=O)OC2CCCCC2)nnc1-c1ccc(S(=O)(=O)N2CCCC2)cc1 | – | 2.33 µM (active)
COc1ccc(C(=O)Oc2cc(/C=N/NS(=O)(=O)c3ccc(C)cc3)ccc2OC)cc1 | 55.1% (inactive) | –
O=C(C1CCC1)N1CCN(S(=O)(=O)c2ccc([N+](=O)[O-])cc2)CC1 | – | 10.4 µM (active)
CN(c1ccccc1)S(=O)(=O)c1cccc(C(=O)NNC(=O)c2ccncc2)c1 | 36% (inactive) | –
COc1ccc(N2CCN(S(=O)(=O)c3ccc4c(c3)NC(=O)C(C)C(=O)N4)CC2)cc1 (stereo unspecified) | 10.7% (inactive) | –
COc1ccc(Nc2nc(Cl)nc(NCc3ccco3)n2)cc1 | 48.6% (inactive) | –
COc1ccccc1N1CCN(Cc2cc(OC)c3c(c2)OCO3)CC1 | -8.21% (inactive) | –
